Experimental data from PubChem BioAssay (NCI).
Where “and” joins values, the source holds several entries; their conditions need not be identical. Equal entries are not always repeated. The panel holds about 83,000 compounds, 20% with a hit somewhere; the sample as a whole holds those more often.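 Results are percent growth after 48 hours of single-concentration exposure. 100 means growth as in untreated cells, lower positive values show inhibition; negative values down to -100 show cell death.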 Calls of active or inactive are those of the source. The calls were made as follows: active = growth percent below 10; inactive = the rest.

These compounds were tested on UO-31 renal (assay: NCI-60 one-dose screen, 48 h (100 = growth as untreated, 0 = no growth, -100 = all killed)). Details: 10 µM unless noted.

Compound | growth
Cc1cc(C(C)(CC(C)C)c2ccc(O)c(C)c2)ccc1O | 84.6% (inactive)
O=C1c2cccnc2-c2nccc3c2c1nc1cc(Br)ccc13 | -80% (active) and -93% (active)
NC(=S)N/N=C\c1nccc2c(C(F)(F)C(F)(F)C(F)(F)F)cccc12 | -31.9% (active)
N#CSCc1ccc(Cl)c(CSC#N)c1 | 24.6% (inactive)
CC(=O)Nc1cccc2cc(O)ccc12 | 94.6% (inactive) and 89.5% (inactive) and 75.1% (inactive)
O=C1c2ccccc2C(=O)c2sc(Nc3ccc(Cl)cc3)nc21 | 21.7% (inactive)
CCCCCC(CCCCC)C(=O)O | 87.6% (inactive)
CN(C)c1ccc(C(=C2C=CC(=[N+](C)C)C=C2)c2ccc(N(C)C)cc2)cc1 (tested in a mixture with another compound) | -80.8% (active)
Nc1ncnc2c1ncn2C1OC(CO)C(O)C1O (stereo unspecified) | 92.9% (inactive) and 76.6% (inactive) and 90.3% (inactive)
Oc1c(Br)cc(Cl)cc1C(c1cc(Cl)cc(Br)c1O)C(Cl)(Cl)Cl | 12.6% (inactive)
CC1OC(OC2C(OC3CCC4(C)C(CCC5(C)C4CC=C4C6CC(C)(C)CCC6(CO)C(O)CC45C)C3(C)C)OC(C(=O)O)C(OC3OC(COC4OC(CO)C(O)C(O)C4O)C(O)C(O)C3O)C2O)C(O)C(O)C1O (stereo unspecified) | -88.7% (active)
O=Nc1ccccc1N=O | 64% (inactive)
CN(Cc1cnc2nc(N)nc(N)c2n1)c1ccc(C(=O)NC(CCC(=O)O)C(=O)O)cc1 (stereo unspecified) | 9.25% (active)
CCCCCCCCCCCCCCNCc1ccccc1 | 62.4% (inactive)
O=C(Nc1cccc(Br)c1)Oc1ccc(Cl)c2cccnc12 | 13.9% [100 µM] (inactive)
Cc1ccc2c(ccc3c[n+]4c5ccccc5ccc4n32)c1 | 51% (inactive)
CCC(c1cccc(O)c1)C(CC)c1cccc(O)c1 (stereo unspecified) | 64.1% (inactive)

Compound | growth
CN(C)c1ccc(N=Nc2cccc3ccccc23)cc1 | 57.5% (inactive)
CCOC(=O)/C=C/c1ccc([N+](=O)[O-])o1 | 38.5% (inactive)
Cc1cc2nc(CS)[nH]c2cc1C | 83.1% (inactive)
CCCCCCC(C)c1ccccc1O (stereo unspecified) (tested in a mixture with another compound) | 99.1% (inactive)
Oc1c(Br)c(Br)c(O)c(Br)c1Br | -80.4% (active)
COC(=O)[C@@]12OC[C@]34[C@H]([C@@H](O)[C@@H]1O)[C@@]1(C)[C@H](O)C(=O)C=C(C)[C@@H]1C[C@H]3OC(=O)C(OC(C)=O)[C@@H]24 (stereo partly specified) | -35.1% (active)
NC(=S)N/N=C/c1ccc(Cl)s1 | 100% (inactive)
CCC(CC)COC(=O)c1ccc(O)c(O)c1 | 26.3% (inactive)
CCOc1ccc(-c2nc3ccc(-c4nc5ccc(N6CCN(C)CC6)cc5[nH]4)cc3[nH]2)cc1 | 23.2% (inactive)
Nc1nc(N)c2c(ccc3c2ccn3Cc2cccc([N+](=O)[O-])c2)n1 | -95.5% (active)
O[C@H]1[C@H]2c3cc4c(cc3CN3CCC(=C[C@@H]1O)[C@H]23)OCO4 | 33% (inactive)
O=C1C=CC(=O)N1C1c2ccccc2-c2ccccc21 | 75.5% (inactive)
COc1ccc(N=N/N=c2\sc3cc(OC)ccc3n2C)cc1 | 82.7% (inactive)
C1=C(c2ccccc2)C(c2ccc(OCCN3CCCCC3)cc2)Oc2ccccc21 (stereo unspecified) | 56.7% (inactive)
CC1SC(=S)N(c2ccc(Cl)cc2)C1=O (stereo unspecified) | 78.9% (inactive) and 73.9% (inactive)
Oc1ccc(/C=N/NC(=S)Nc2ccccc2)nc1 | -2.11% (active)

Each compound was assayed on TK-10 renal in the same assay as above. Details: 10 µM unless noted.

Compound | growth
Cc1cc(C(C)(CC(C)C)c2ccc(O)c(C)c2)ccc1O | 141% (inactive)
O=C1c2cccnc2-c2nccc3c2c1nc1cc(Br)ccc13 | 44.5% (inactive) and -98.9% (active)
NC(=S)N/N=C\c1nccc2c(C(F)(F)C(F)(F)C(F)(F)F)cccc12 | 11.9% (inactive)
N#CSCc1ccc(Cl)c(CSC#N)c1 | 59.5% (inactive)
CC(=O)Nc1cccc2cc(O)ccc12 | 123% (inactive) and 99.7% (inactive) and 97.9% (inactive)
O=C1c2ccccc2C(=O)c2sc(Nc3ccc(Cl)cc3)nc21 | 174% (inactive)
CCCCCC(CCCCC)C(=O)O | 101% (inactive)
CN(C)c1ccc(C(=C2C=CC(=[N+](C)C)C=C2)c2ccc(N(C)C)cc2)cc1 (tested in a mixture with another compound) | -79.2% (active)
Nc1ncnc2c1ncn2C1OC(CO)C(O)C1O (stereo unspecified) | 114% (inactive) and 106% (inactive) and 118% (inactive)
Oc1c(Br)cc(Cl)cc1C(c1cc(Cl)cc(Br)c1O)C(Cl)(Cl)Cl | 24.5% (inactive)
CC1OC(OC2C(OC3CCC4(C)C(CCC5(C)C4CC=C4C6CC(C)(C)CCC6(CO)C(O)CC45C)C3(C)C)OC(C(=O)O)C(OC3OC(COC4OC(CO)C(O)C(O)C4O)C(O)C(O)C3O)C2O)C(O)C(O)C1O (stereo unspecified) | -69.3% (active)
O=Nc1ccccc1N=O | 115% (inactive)
CN(Cc1cnc2nc(N)nc(N)c2n1)c1ccc(C(=O)NC(CCC(=O)O)C(=O)O)cc1 (stereo unspecified) | 58.8% (inactive)
CCCCCCCCCCCCCCNCc1ccccc1 | 103% (inactive)
O=C(Nc1cccc(Br)c1)Oc1ccc(Cl)c2cccnc12 | 170% [100 µM] (inactive)
Cc1ccc2c(ccc3c[n+]4c5ccccc5ccc4n32)c1 | 58.6% (inactive)
CCC(c1cccc(O)c1)C(CC)c1cccc(O)c1 (stereo unspecified) | 80% (inactive)

Compound | growth
CN(C)c1ccc(N=Nc2cccc3ccccc23)cc1 | 80.9% (inactive)
CCOC(=O)/C=C/c1ccc([N+](=O)[O-])o1 | 40.7% (inactive)
Cc1cc2nc(CS)[nH]c2cc1C | 131% (inactive)
CCCCCCC(C)c1ccccc1O (stereo unspecified) (tested in a mixture with another compound) | 119% (inactive)
Oc1c(Br)c(Br)c(O)c(Br)c1Br | 42.6% (inactive)
COC(=O)[C@@]12OC[C@]34[C@H]([C@@H](O)[C@@H]1O)[C@@]1(C)[C@H](O)C(=O)C=C(C)[C@@H]1C[C@H]3OC(=O)C(OC(C)=O)[C@@H]24 (stereo partly specified) | -32.7% (active)
NC(=S)N/N=C/c1ccc(Cl)s1 | 105% (inactive)
CCC(CC)COC(=O)c1ccc(O)c(O)c1 | 82.5% (inactive)
CCOc1ccc(-c2nc3ccc(-c4nc5ccc(N6CCN(C)CC6)cc5[nH]4)cc3[nH]2)cc1 | -84.9% (active)
Nc1nc(N)c2c(ccc3c2ccn3Cc2cccc([N+](=O)[O-])c2)n1 | -92.4% (active)
O[C@H]1[C@H]2c3cc4c(cc3CN3CCC(=C[C@@H]1O)[C@H]23)OCO4 | 54.1% (inactive)
O=C1C=CC(=O)N1C1c2ccccc2-c2ccccc21 | 51.4% (inactive)
COc1ccc(N=N/N=c2\sc3cc(OC)ccc3n2C)cc1 | 106% (inactive)
C1=C(c2ccccc2)C(c2ccc(OCCN3CCCCC3)cc2)Oc2ccccc21 (stereo unspecified) | 74.9% (inactive)
CC1SC(=S)N(c2ccc(Cl)cc2)C1=O (stereo unspecified) | 103% (inactive) and 114% (inactive)
Oc1ccc(/C=N/NC(=S)Nc2ccccc2)nc1 | 31.2% (inactive)
